Bioassay records: PubChem, Buhrlage Lab, Dana-Farber Cancer Institute and Novartis Institutes for BioMedical Research (Cambridge, Mass)
UCHL1 block: inhibitors of human UCHL1 deubiquitinase | Ubiquitin carboxyl-terminal hydrolase isozyme L1 (Homo sapiens), P09936 | purified UCHL1, Ub-rhodamine cleavage fluorescence | inhibition, % at 20 µM | 0.2% of 47,000 active
USP28 block: inhibitors of human USP28 deubiquitinase | Ubiquitin carboxyl-terminal hydrolase 28 (Homo sapiens), Q96RU2 | purified USP28, Ub-rhodamine cleavage fluorescence, 30 min | inhibition, % at 25 µM | 3% of 47,000 active | AID 1645857, 2021
OTUD3 block: inhibitors of human OTUD3 deubiquitinase. 0.7% of 47,000 active. OTU domain-containing protein 3 (Homo sapiens), Q5T2D3. purified OTUD3, Ub-rhodamine fluorescence, 2 h. inhibition, % at 25 µM
USP7 inh: inhibitors of human USP7 deubiquitinase; purified USP7, Ub-rhodamine cleavage fluorescence; inhibition, % at 20 µM; 0.3% of 47,000 active; AID 1645854, 2021
Target sequence (Q93009 whole entry, looked up): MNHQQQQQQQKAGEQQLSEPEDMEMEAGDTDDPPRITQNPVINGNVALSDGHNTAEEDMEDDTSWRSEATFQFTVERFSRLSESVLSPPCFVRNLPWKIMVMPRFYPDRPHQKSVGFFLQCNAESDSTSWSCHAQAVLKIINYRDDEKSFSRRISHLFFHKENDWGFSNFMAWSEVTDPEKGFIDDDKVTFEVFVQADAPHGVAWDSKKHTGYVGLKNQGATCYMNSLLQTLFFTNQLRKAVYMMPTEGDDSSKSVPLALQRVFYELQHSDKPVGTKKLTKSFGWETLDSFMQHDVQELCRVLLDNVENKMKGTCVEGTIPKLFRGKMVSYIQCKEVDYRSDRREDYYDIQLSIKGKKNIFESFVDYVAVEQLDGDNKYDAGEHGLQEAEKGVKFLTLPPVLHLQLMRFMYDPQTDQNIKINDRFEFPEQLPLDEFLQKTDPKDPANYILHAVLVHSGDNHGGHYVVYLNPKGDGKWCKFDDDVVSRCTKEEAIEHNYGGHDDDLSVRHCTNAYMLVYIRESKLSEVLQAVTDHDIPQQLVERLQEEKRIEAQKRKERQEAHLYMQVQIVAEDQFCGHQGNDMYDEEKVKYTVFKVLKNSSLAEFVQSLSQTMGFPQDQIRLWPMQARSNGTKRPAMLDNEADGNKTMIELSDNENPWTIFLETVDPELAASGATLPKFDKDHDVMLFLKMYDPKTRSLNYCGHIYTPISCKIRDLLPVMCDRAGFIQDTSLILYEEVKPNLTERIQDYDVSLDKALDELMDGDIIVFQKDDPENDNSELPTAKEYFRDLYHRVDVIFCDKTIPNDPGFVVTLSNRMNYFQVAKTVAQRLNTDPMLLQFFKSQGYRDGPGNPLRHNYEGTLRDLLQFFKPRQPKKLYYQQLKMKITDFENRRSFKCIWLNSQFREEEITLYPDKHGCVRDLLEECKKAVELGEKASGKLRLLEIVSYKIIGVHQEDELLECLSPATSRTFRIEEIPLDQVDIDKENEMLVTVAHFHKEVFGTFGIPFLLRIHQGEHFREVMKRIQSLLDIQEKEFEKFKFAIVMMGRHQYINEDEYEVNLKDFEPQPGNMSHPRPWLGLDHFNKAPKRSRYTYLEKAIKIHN
USP8 block: inhibitors of human USP8 deubiquitinase; 4.2% of 47,000 active; purified USP8, Ub-rhodamine cleavage fluorescence, 30 min; inhibition, % at 20 µM; AID 1645853, 2021; Ubiquitin carboxyl-terminal hydrolase 8 (Homo sapiens), P40818
USP10 block: inhibitors of human USP10 deubiquitinase; inhibition, % at 20 µM; Ubiquitin carboxyl-terminal hydrolase 10 (Homo sapiens), Q14694; purified USP10, Ub-rhodamine fluorescence, 60 min; AID 1645856, 2021; 1.1% of 47,000 active
Each line names hits and unclear results; the compound was inactive in the other large screens. This is a sample that favours compounds with a hit; in the whole collection about 6.8% have one here. No stated cut-off is given here; in the data, active means inhibition above about 30%; inactive means the rest.

COc1cc(Cl)c(C)cc1NC(=O)Cn1c(=O)n(CC(=O)NCc2ccco2)c(=O)c2ccccc21	USP28 block 39, OTUD3 block 40, USP8 block 64, USP10 block 43
Cc1ccnc(N2CCCC(C(=O)Nc3ccc(CN4CCOCC4)cc3)C2)n1 (centres undefined)	none
CS(=O)(=O)N1CCN(Cc2ccc(=O)n(CC3CC3)c2)CC1	USP8 block 48.4
Cc1ccc(OCC(=O)Nc2ccc3c(c2)CN(C(=O)c2ccco2)CC3)cc1	USP28 block 50, USP8 block 33
O=C(Cn1c(=O)c2ccccc2n(CC(=O)Nc2cc(Cl)cc(Cl)c2)c1=O)NCc1ccco1	USP8 block 50, USP10 block 35
COc1ccc(-c2cc(C(C)=O)c(C)n2CCC(=O)Nc2ccc(C)cn2)cc1	none
COc1ccc(Nc2nc(C(=O)NCc3ccccc3)cc3occc23)cc1	USP8 block 55.2
Fc1cc2c(c(CSc3nnc4ccccn34)c1)OC(c1ccccc1)OC2 (centres undefined)	USP8 block 48.5
Cc1ncc(-c2nc(-c3ccccc3)cs2)c(=O)n1CC(=O)Nc1c(F)cccc1F	none
O=C(Nc1ccc2c(c1)OCCCO2)c1cc(=O)[nH]c2ccccc12	none (no result: USP28 block)
CCCCCCCCCCCC(O)CC(=O)N[C@@H](CC(C)C)C(=O)N[C@H](CCC(=O)O)C(=O)N[C@H]1C(=O)N[C@H]([C@@H](C)CC)C(=O)NC(CC(C)C)C(=O)N[C@H](CO)C(=O)N[C@@H](CC(C)C)C(=O)N[C@@H](CC(C)C)C(=O)N[C@H](CO)C(=O)N[C@@H](C(C)C)C(=O)O[C@@H]1C (some centres undefined)	USP28 block 43, OTUD3 block 44, USP7 inh 39, USP8 block 35, USP10 block 35
O=C(Nc1cccc(-c2nc3ncccc3o2)c1)c1cccc(-c2cc3ccccc3oc2=O)c1	USP28 block 69
Cc1nn(-c2ccccc2)c2[nH]c(=O)c(CNC3CCCCC3)cc12	none
O=C(CCCc1ccccc1)N1CCN(c2ccc(-c3ccc4c(c3)OCO4)nn2)CC1	none
Nc1ccccc1SC(CC(=O)c1ccc(Cl)cc1)c1ccsc1 (centres undefined)	USP8 block 72.7
O=S(=O)(c1ccc(F)cc1)N1CCN(c2nnnn2-c2ccccc2)CC1	none
O=C1N(CC2CC2)CCN1c1ccc2c(c1)CCC2	USP28 block 34
CCc1ccc(NC(=O)Cc2nnc3ccc(-c4nc(C)no4)cn23)cc1	none
Cc1ccc2nc(CNc3ccc(F)cc3C)cc(=O)n2c1	UCHL1 block 31.7, USP28 block 52.1, OTUD3 block 42.0, USP8 block 93.0
C=C(C)[C@@H]1CC[C@]2(C)[C@H](CC[C@@H]3[C@@H](C(C)(O)CCC=C(C)C)CC[C@]32C)[C@@]1(C)CCC(=O)O (some centres undefined)	UCHL1 block 45, USP28 block 69, OTUD3 block 88, USP7 inh 85, USP8 block 91, USP10 block 93
CCc1ccccc1NC(=O)Cn1c(SCc2ccc(F)cc2)nc2cccnc21	USP28 block 43, USP8 block 70, USP10 block 36
CCOc1ccc(NC(=O)Cn2c(-c3ccccc3)cc(C(C)=O)c2C)cc1	USP8 block 36
COc1cc2cc3c(c(O)c2c(O)c1-c1c(OC)cc2cc4c(c(O)c2c1O)C(=O)OC1CC(C)OC41)C(=O)OC1CC(C)OC31 (centres undefined)	USP8 block 58
CN(C)S(=O)(=O)c1ccc2nc(NC(=O)c3ccc4ccccc4n3)sc2c1	none
CC1OC(OCC2OC(Oc3c(-c4ccc(O)c(O)c4)oc4cc(O)cc(O)c4c3=O)C(O)C(O)C2O)C(O)C(O)C1O (centres undefined)	none
O=S(=O)(c1cccc2cccnc12)N1CCCC1c1ccc(F)cc1 (centres undefined)	none
Cc1ccc(-c2cc(C(=O)Nc3ccc(S(N)(=O)=O)cc3)[nH]n2)c(O)c1	USP28 block 47.9 (no result: USP7 inh)
O=C(Cn1cc(C(=O)c2ccccc2)c(=O)c2cc3c(cc21)OCCO3)Nc1ccc2c(c1)OCO2	none
COCCNC(=O)CN1CCn2c1nc(-c1ccccc1)cc2=O	none
CC(Sc1nnc(-c2ccncc2)o1)C(=O)NCCc1ccccc1 (centres undefined)	none
O=C(Nc1ccc(F)cc1F)c1ccc2c(c1)nnn2CCN1CCOCC1	none
Cc1ccccc1-c1nnc(C2(c3ccc(Cl)cc3)CCOCC2)o1	none
CC(C)COc1ccc(C(=O)Oc2ccc(-n3cnnn3)cc2)cc1	USP8 block 37
COc1ccc2ncc(S(=O)(=O)c3ccccc3)c(N3CCCCCC3)c2c1	none
COc1ccccc1-c1cc(CNCCN)n(Cc2ccc3ccccc3c2)n1	USP28 block 30
Cc1noc(-c2ccccc2NC(=O)c2ccc(Cl)c(Cl)c2)n1	none
Cc1ccc(S(=O)(=O)Nc2cccc(Cl)c2)cc1NC(=O)CCC(=O)c1ccc(Cl)cc1	USP10 block 34
